# Measurements taken from publication PMC7826789 (International Journal of Molecular Sciences, 2021).
# System: STK35
# Conditions: Compound Concentration (nM):1000
# 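Further: KINOMEscan scanMAX binding as percent activity remaining versus control; lower means stronger binding.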
row,Structure (SMILES),Percent Control [%]
1,COc1cc(C=NNc2ncnc3c2cnn3-c2ccccc2)ccc1O [GW513184X],80
2,CCS(=O)(=O)c1ccc(OC)c(Nc2ncc(-c3cccc(OC)c3)o2)c1 [GW580509X],100
3,Cl.O=C(Nc1ccc(Oc2ccc3[nH]c(NC(=O)c4ccco4)nc3c2)cc1)Nc1cc(C(F)(F)F)ccc1F [GW683134A],81
4,CN1CCN(C(=O)c2ccc(NC(=O)Nc3ccc(N(C)c4ccnc(Nc5ccc(CS(C)(=O)=O)cc5)n4)cc3)cc2)CC1.Cl [GW830263A],71
5,COc1cc(N2CCN(C(C)C)CC2)ccc1Nc1nc(Nc2ccc(F)cc2C(=O)NC[C@@H](O)CO)c2cc[nH]c2n1 [GSK1392956A],100
6,C[C@@H](Oc1cc(-n2cnc3ccc(OC4CCN(C)CC4)cc32)sc1C(N)=O)c1ccccc1Cl [GSK579289A],82
7,COc1ccc2cc(-c3c(-c4ccncc4)nc(-c4ccc(S(C)(=O)=O)cc4C)n3C)ccc2c1 [SB-633825],57
8,COC(=O)Nc1nc2ccc(Oc3ccc(NC(=O)Nc4cc(C(F)(F)F)ccc4F)cc3)cc2s1.Cl [GW693917A],86
9,CN(C)CCNC(=O)Nc1ccc(N(C)c2ccnc(Nc3ccc(CS(C)(=O)=O)cc3)n2)cc1.Cl [GW830900A],14
10,COc1cc(/C=N/Nc2ncnc3[nH]ncc23)ccc1O [GW578748X],100
11,COc1cc2ncn(-c3cc(O[C@H](C)c4ccccc4Cl)c(C(N)=O)s3)c2cc1OC [GSK237701A],90
